# Laboratory results: PubChem BioAssay (NCI)
# This is part of a sample that, as a whole, favours compounds with a hit. Of some 79,000 tested, about 15% had one in any assay. Unmarked numbers belong to inactive results. Activity calls are given as the source filed them. No stated cut-off is given here; in the data, active means growth inhibition above about 70%; inactive means the rest.
# Key:
# [1] = NCI Yeast Anticancer Drug Screen. Data for the rad52 strain (AID 147);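 further: 0% = growth of vehicle-treated control cultures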; settings: S. cerevisiae rad52 mutant growth inhibition, stronger effect = higher value
# In short: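 DNA repair-defective yeast; compound exposure; growth scored against vehicle controls.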
# [2] = NCI Yeast Anticancer Drug Screen. Data for the wt1 strain (AID 149);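 further: 0% = growth of vehicle-treated wt1 cultures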; settings: S. cerevisiae wt1 strain (SPY 50644) growth inhibition, stronger effect = higher value
# In short: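 Compounds are added to wt1 yeast cultures. Growth is then measured. Inhibition is expressed relative to vehicle-treated controls.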
# [3] = NCI Yeast Anticancer Drug Screen. Data for the mgt1 strain (AID 153); settings: S. cerevisiae mgt1 mutant growth inhibition, stronger effect = higher value
# In short: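 Growth inhibition relative to vehicle controls was scored for the mgt1 yeast strain after compound exposure.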
# [4] = NCI Yeast Anticancer Drug Screen. Data for the rad14 strain (AID 159);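 further: 0% = growth of vehicle-treated control cultures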; settings: S. cerevisiae rad14 strain growth inhibition, stronger effect = higher value
# In short: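 A mutant yeast strain defective in DNA damage repair is treated with compound; inhibition of its growth is scored against untreated, vehicle-exposed cultures.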
# [5] = NCI Yeast Anticancer Drug Screen. Data for the CLN2oe strain (AID 163);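 further: 0% = growth of vehicle-only control cultures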; settings: S. cerevisiae CLN2oe strain, stronger effect = higher value
# In short: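 Compound-treated yeast; growth vs vehicle ctrl = % inhibition. Genetically altered strain (cell-cycle control).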
# [6] = NCI Yeast Anticancer Drug Screen. Data for the wt2 strain (AID 169);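 further: 0% = growth of vehicle-treated yeast cultures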; settings: S. cerevisiae wt2 strain growth inhibition, stronger effect = higher value
# In short: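 Compound exposure of yeast; growth compared with vehicle controls; inhibition reported.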
# [7] = NCI Yeast Anticancer Drug Screen. Data for the mlh1 strain (AID 171);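 further: 0% = growth of vehicle-treated control cultures of the same strain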; settings: S. cerevisiae mlh1 strain growth inhibition, stronger effect = higher value
# In short: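 Compounds are applied to a genetically altered yeast strain, and its growth is compared with that of vehicle-treated cultures to give percent inhibition.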
# [8] = NCI Yeast Anticancer Drug Screen. Data for the sgs1 strain (AID 173);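 further: 0% = growth of vehicle-only control cultures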; settings: S. cerevisiae sgs1 mutant, stronger effect = higher value
# In short: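 Compounds applied to genetically altered yeast; growth compared with vehicle-treated cultures to give % inhibition.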
# [9] = NCI Yeast Anticancer Drug Screen. Data for the rad18 strain (AID 177); settings: S. cerevisiae rad18 mutant growth inhibition, stronger effect = higher value
# In short: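 Compounds are applied to a repair-deficient yeast strain, and growth is compared with that of vehicle-treated cultures to give percent inhibition.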
# [10] = NCI Yeast Anticancer Drug Screen. Data for the rad50EPP+ strain (AID 151);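 further: 0% = growth of vehicle-treated control cultures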; settings: S. cerevisiae rad50 mutant strain, stronger effect = higher value
# In short: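 rad50EPP+ yeast treated with test compounds. Readout: growth vs vehicle control.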
# [11] = NCI Yeast Anticancer Drug Screen. Data for the rad50 strain (AID 155);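 further: 0% = growth of vehicle-only cultures of the same strain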; settings: S. cerevisiae rad50 strain growth inhibition, stronger effect = higher value
# In short: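 Inhibition values express reduced yeast growth in compound-treated cultures relative to vehicle-treated controls.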
# [12] = NCI Yeast Anticancer Drug Screen. Data for the sgs1 mgt1 strain (AID 161);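 further: 0% = growth of cultures given vehicle only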; settings: S. cerevisiae sgs1 mgt1 strain, stronger effect = higher value
# In short: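 Yeast cells carrying a defined DNA-repair defect were exposed to test compounds. Growth inhibition was measured relative to vehicle-treated controls.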
# [13] = NCI Yeast Anticancer Drug Screen. Data for the cln2 rad14 strain (AID 165);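 further: 0% = growth equal to vehicle treated cultures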; settings: S. cerevisiae cln2 rad14 strain, stronger effect = higher value
# In short: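 Growth inhibition, relative to vehicle-treated controls, is the read-out. The test organism is a yeast strain with defined genetic alterations, cln2 rad14.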
# [14] = NCI Yeast Anticancer Drug Screen. Data for the bub3 strain (AID 167); settings: S. cerevisiae bub3 mutant strain, stronger effect = higher value
# In short: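 Steps: expose the mutant yeast strain to compound; grow alongside vehicle-treated cultures; measure growth; express inhibition against the vehicle cultures.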
# [15] = NCI Yeast Anticancer Drug Screen. Data for the mlh1 rad18 strain (AID 175); settings: S. cerevisiae mlh1 rad18 strain growth inhibition, stronger effect = higher value
# In short: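 Cells of a genetically altered yeast strain, deficient in DNA damage repair, were treated with compound. Their growth was then compared with that of vehicle-treated cultures to give inhibition.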
# [16] = at 5.0 µM (retest, dose inferred, filed as 0.5)
# [17] = at 50.0 µM (retest, dose inferred, filed as 5.0)
structure (smiles),measurement,setting,value
O=C(O)c1ccccc1.[Ag],growth inhibition,[1]; at 1.2 µM,72% (active)
same,growth inhibition,[1]; at 3.7 µM,101% (active)
same,growth inhibition,[1]; at 11.0 µM,99% (active)
same,growth inhibition,[1]; at 33.0 µM,98% (active)
same,growth inhibition,[1]; at 100.0 µM,98% (active)
same,growth inhibition,[2]; at 1.2 µM,88% (active)
same,growth inhibition,[2]; at 3.7 µM,101% (active)
same,growth inhibition,[2]; at 11.0 µM,99% (active)
same,growth inhibition,[2]; at 33.0 µM,99% (active)
same,growth inhibition,[2]; at 100.0 µM,99% (active)
same,growth inhibition,[3]; at 1.2 µM,98% (active)
same,growth inhibition,[3]; at 3.7 µM,101% (active)
same,growth inhibition,[3]; at 11.0 µM,99% (active)
same,growth inhibition,[3]; at 33.0 µM,99% (active)
same,growth inhibition,[3]; at 100.0 µM,99% (active)
same,growth inhibition,[4]; at 1.2 µM,91% (active)
same,growth inhibition,[4]; at 3.7 µM,101% (active)
same,growth inhibition,[4]; at 11.0 µM,99% (active)
same,growth inhibition,[4]; at 33.0 µM,99% (active)
same,growth inhibition,[4]; at 100.0 µM,99% (active)
same,growth inhibition,[5]; at 1.2 µM,50%
same,growth inhibition,[5]; at 3.7 µM,101% (active)
same,growth inhibition,[5]; at 11.0 µM,98% (active)
same,growth inhibition,[5]; at 33.0 µM,98% (active)
same,growth inhibition,[5]; at 100.0 µM,98% (active)
same,growth inhibition,[6]; at 1.2 µM,76% (active)
same,growth inhibition,[6]; at 3.7 µM,101% (active)
same,growth inhibition,[6]; at 11.0 µM,99% (active)
same,growth inhibition,[6]; at 33.0 µM,99% (active)
same,growth inhibition,[6]; at 100.0 µM,99% (active)
same,growth inhibition,[7]; at 1.2 µM,96% (active)
same,growth inhibition,[7]; at 3.7 µM,101% (active)
same,growth inhibition,[7]; at 11.0 µM,99% (active)
same,growth inhibition,[7]; at 33.0 µM,99% (active)
same,growth inhibition,[7]; at 100.0 µM,99% (active)
same,growth inhibition,[8]; at 1.2 µM,75% (active)
same,growth inhibition,[8]; at 3.7 µM,101% (active)
same,growth inhibition,[8]; at 11.0 µM,99% (active)
same,growth inhibition,[8]; at 33.0 µM,99% (active)
same,growth inhibition,[8]; at 100.0 µM,99% (active)
same,growth inhibition,[9]; at 1.2 µM,74% (active)
same,growth inhibition,[9]; at 3.7 µM,101% (active)
same,growth inhibition,[9]; at 11.0 µM,99% (active)
same,growth inhibition,[9]; at 33.0 µM,99% (active)
same,growth inhibition,[9]; at 100.0 µM,99% (active)
COc1ccc(N=Nc2ccc3oc(=O)c(C(=O)Nc4ccccc4)cc3c2)cc1,growth inhibition,[1]; at 1.2 µM,-19%
same,growth inhibition,[1]; at 3.7 µM,-2%
same,growth inhibition,[1]; at 11.0 µM,85% (active)
same,growth inhibition,[1]; at 33.0 µM,96% (active)
same,growth inhibition,[1]; at 100.0 µM,95% (active)
same,growth inhibition,[2]; at 1.2 µM,-4%
same,growth inhibition,[2]; at 3.7 µM,2%
same,growth inhibition,[2]; at 11.0 µM,67%
same,growth inhibition,[2]; at 33.0 µM,96% (active)
same,growth inhibition,[2]; at 100.0 µM,94% (active)
same,growth inhibition,[10]; at 1.2 µM,6%
same,growth inhibition,[10]; at 3.7 µM,45%
same,growth inhibition,[10]; at 11.0 µM,83% (active)
same,growth inhibition,[10]; at 33.0 µM,94% (active)
same,growth inhibition,[10]; at 100.0 µM,95% (active)
same,growth inhibition,[11]; at 1.2 µM,-2%
same,growth inhibition,[11]; at 3.7 µM,7%
same,growth inhibition,[11]; [16],0%
same,growth inhibition,[11]; at 11.0 µM,89% (active)
same,growth inhibition,[11]; at 33.0 µM,96% (active)
same,growth inhibition,[11]; [17],95% (active)
same,growth inhibition,[11]; at 50.0 µM,87.7% (active)
same,growth inhibition,[11]; at 100.0 µM,96% (active)
same,growth inhibition,[4]; at 1.2 µM,4%
same,growth inhibition,[4]; at 3.7 µM,25%
same,growth inhibition,[4]; at 11.0 µM,96% (active)
same,growth inhibition,[4]; at 33.0 µM,97% (active)
same,growth inhibition,[4]; at 100.0 µM,97% (active)
same,growth inhibition,[12]; [16],12%
same,growth inhibition,[12]; [17],48%
same,growth inhibition,[12]; at 50.0 µM,87.2% (active)
same,growth inhibition,[5]; at 1.2 µM,-12%
same,growth inhibition,[5]; at 3.7 µM,-10%
same,growth inhibition,[5]; at 11.0 µM,48%
same,growth inhibition,[5]; at 33.0 µM,95% (active)
same,growth inhibition,[5]; at 100.0 µM,92% (active)
same,growth inhibition,[13]; [16],-19%
same,growth inhibition,[13]; [17],95% (active)
same,growth inhibition,[13]; at 50.0 µM,85.3% (active)
same,growth inhibition,[14]; at 1.2 µM,-11%
same,growth inhibition,[14]; at 3.7 µM,3%
same,growth inhibition,[14]; [16],29%
same,growth inhibition,[14]; at 11.0 µM,71% (active)
same,growth inhibition,[14]; at 33.0 µM,96% (active)
same,growth inhibition,[14]; [17],96% (active)
same,growth inhibition,[14]; at 50.0 µM,90.5% (active)
same,growth inhibition,[14]; at 100.0 µM,95% (active)
same,growth inhibition,[6]; at 1.2 µM,1%
same,growth inhibition,[6]; at 3.7 µM,14%
same,growth inhibition,[6]; at 11.0 µM,81% (active)
same,growth inhibition,[6]; at 33.0 µM,96% (active)
same,growth inhibition,[6]; at 100.0 µM,96% (active)
same,growth inhibition,[7]; at 1.2 µM,25%
same,growth inhibition,[7]; at 3.7 µM,31%
same,growth inhibition,[7]; at 11.0 µM,92% (active)
same,growth inhibition,[7]; at 33.0 µM,96% (active)
same,growth inhibition,[7]; at 100.0 µM,91% (active)
same,growth inhibition,[8]; at 1.2 µM,-9%
same,growth inhibition,[8]; at 3.7 µM,18%
same,growth inhibition,[8]; at 11.0 µM,93% (active)
same,growth inhibition,[8]; at 33.0 µM,97% (active)
same,growth inhibition,[8]; at 100.0 µM,96% (active)
same,growth inhibition,[15]; [16],39%
same,growth inhibition,[15]; [17],95% (active)
same,growth inhibition,[15]; at 50.0 µM,85.7% (active)
same,growth inhibition,[9]; at 1.2 µM,-7%
same,growth inhibition,[9]; at 3.7 µM,5%
same,growth inhibition,[9]; at 11.0 µM,84% (active)
same,growth inhibition,[9]; at 33.0 µM,95% (active)
same,growth inhibition,[9]; at 100.0 µM,96% (active)
